# Laboratory results taken from PubChem BioAssay (NCATS).
# Results filed as inconclusive are left out. Entries that show only a call come without a potency. Active and inactive are the calls of the source. The call rests on the fitted dose curve; in most records, active means well fitted inhibition curve with a large enough effect; inconclusive means small, poorly fitted or top-dose-only effect; inactive means flat fitted curve, though single readings scatter.
# What was measured:
# Test in all cases: qHTS profiling for inhibitors of Plasmodium falciparum proliferation (AID 504749); further: nearly all actives have a fitted effect of over 60% in size
# Conditions in all cases: P. falciparum in erythrocytes, SYBR Green DNA, 72 h; series mostly up to 28.7 µM
# DIV17 = test system: DIV17
# Procedure, shortened: (§1)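 P. falciparum-infected erythrocytes (0.3% parasitemia, 2.5% hematocrit) incubated with compound 72 h at 37 C, 5% CO2. Parasite DNA detected by SYBR Green after lysis, overnight at room temperature; normalised to 0.29 uM artemisinin and DMSO.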
# ECU = test system: ECU
# Procedure, shortened: as §1
# FAB9 = test system: FAB9
# Procedure, shortened: as §1
# JCK = test system: JCK
# Procedure, shortened: as §1
# P94_40 = test system: P94_40
# Procedure, shortened: as §1
# PC49 = test system: PC49
# Procedure, shortened: as §1
# TAB109 = test system: TAB109
# Procedure, shortened: as §1
# TAB113 = test system: TAB113
# Procedure, shortened: as §1
# TAB165 = test system: TAB165
# Procedure, shortened: as §1
# DIV30 = test system: DIV30
# Procedure, shortened: as §1
# HB3 = test system: HB3
# Procedure, shortened: as §1
# PAD = test system: PAD
# Procedure, shortened: as §1
# PC15 = test system: PC15
# Procedure, shortened: as §1
# PC26 = test system: PC26
# Procedure, shortened: as §1
# SC27B = test system: SC27B
# Procedure, shortened: as §1
# GB4 = test system: GB4
# Procedure, shortened: as §1
# ICS = test system: ICS
# Procedure, shortened: as §1
# N140 = test system: N140
# Procedure, shortened: as §1
# P93_24 = test system: P93_24
# Procedure, shortened: as §1
# Dd2 = test system: Dd2
# Procedure, shortened: as §1
# Potency means the concentration at half of the fitted maximal effect.
SMILES,Potency (DIV17),Potency (ECU),Potency (FAB9),Potency (JCK),Potency (P94_40),Potency (PC49),Potency (TAB109),Potency (TAB113),Potency (TAB165),Potency (DIV30),Potency (HB3),Potency (PAD),Potency (PC15),Potency (PC26),Potency (SC27B),Potency (GB4),Potency (ICS),Potency (N140),Potency (P93_24),Potency (Dd2)
CN(C)C(=O)Nc1ccc(Cl)c(Cl)c1,4.78 µM (active),inactive,inactive,inactive,inactive,3.55 µM (active),inactive,inactive,inactive,,,,,,,,,,,
CN1CCN(c2cc3c(cc2F)c(=O)c(C(=O)O)cn3-c2ccc(F)cc2)CC1,inactive,inactive,inactive,inactive,,inactive,,inactive,inactive,inactive,inactive,inactive,inactive,inactive,inactive,,,,,
O=C(Nc1ccc([N+](=O)[O-])cc1)Nc1ccc([N+](=O)[O-])cc1,inactive,inactive,inactive,inactive,inactive,inactive,inactive,inactive,inactive,inactive,,inactive,inactive,inactive,inactive,inactive,2 µM (active),inactive,inactive,
COc1ccc(C(Cl)=C(c2ccc(OC)cc2)c2ccc(OC)cc2)cc1,inactive,2.24 µM (active),,,11.2 µM (active),,3.55 µM (active),,2.51 µM (active),inactive,,,inactive,inactive,,inactive,,15.8 µM (active),,
OCCOCCN1CCN(C2=Nc3ccccc3Sc3ccccc32)CC1,inactive,inactive,inactive,inactive,inactive,inactive,inactive,inactive,inactive,inactive,inactive,inactive,inactive,,inactive,inactive,,inactive,inactive,
CC(C)(C)NC[C@H](O)COc1nsnc1N1CCOCC1,3.38 µM (active),7.94 µM (active),,,3.16 µM (active),,5.01 µM (active),6.31 µM (active),5.01 µM (active),,3.55 µM (active),6.31 µM (active),2.24 µM (active),12 µM (active),12.6 µM (active),7.57 µM (active),1.26 µM (active),3.98 µM (active),3.55 µM (active),5.62 µM (active)
Cc1cc(-c2ccccc2)nnc1NCCN1CCOCC1,8.49 µM (active),,inactive,inactive,inactive,inactive,,inactive,inactive,,inactive,,,inactive,inactive,inactive,,inactive,inactive,
NC(N)=NN=C(/C=C/c1ccc([N+](=O)[O-])o1)/C=C/c1ccc([N+](=O)[O-])o1,7.57 µM (active),12.6 µM (active),,,,11.2 µM (active),7.08 µM (active),,7.94 µM (active),,2.24 µM (active),10 µM (active),,,,,2 µM (active),10 µM (active),12.6 µM (active),2.82 µM (active)
CN1CCc2cccc3c2[C@H]1Cc1ccc(O)c(O)c1-3,7.57 µM (active),,,,3.98 µM (active),,8.91 µM (active),,7.08 µM (active),,11.2 µM (active),11.2 µM (active),8.91 µM (active),15.1 µM (active),,7.57 µM (active),2.82 µM (active),10 µM (active),7.94 µM (active),inactive
Clc1cccc(C(c2ccc3nc[nH]c3c2)n2ccnc2)c1 (stereo not given),13.5 µM (active),3.16 µM (active),,inactive,,inactive,,,7.94 µM (active),12 µM (active),,,12.6 µM (active),,10 µM (active),12 µM (active),5.62 µM (active),10 µM (active),7.08 µM (active),
CN(Cc1ccc(C(C)(C)C)cc1)Cc1cccc2ccccc12,inactive,inactive,inactive,inactive,,inactive,inactive,,,inactive,,inactive,inactive,inactive,inactive,inactive,,inactive,,
CC(C)(Cc1c[nH]c2ccccc12)NCC(O)COc1ccccc1C#N (stereo not given),9.53 µM (active),,inactive,inactive,11.2 µM (active),inactive,10 µM (active),,12.6 µM (active),,,,,inactive,,9.53 µM (active),11.2 µM (active),,,12.6 µM (active)
COc1cc(NS(=O)(=O)c2ccc(N)cc2)ncn1,,inactive,inactive,inactive,inactive,inactive,inactive,inactive,inactive,inactive,inactive,inactive,inactive,inactive,inactive,inactive,inactive,inactive,inactive,inactive
Cc1ccc(-c2ncc(Cl)cc2-c2ccc(S(C)(=O)=O)cc2)cn1,15.1 µM (active),,inactive,,11.2 µM (active),,,,,,,,,,,,,,,
CC(C)Nc1cccnc1N1CCN(C(=O)c2cc3cc(NS(C)(=O)=O)ccc3[nH]2)CC1,1.07 µM (active),inactive,inactive,inactive,inactive,inactive,inactive,inactive,inactive,,inactive,inactive,inactive,inactive,inactive,inactive,7.94 µM (active),inactive,,
Cc1cc(CC(=O)O)c(C)n1-c1ccc(Cl)cc1,16.9 µM (active),,inactive,inactive,,,inactive,,14.1 µM (active),,inactive,,inactive,,,,8.91 µM (active),,,
CN1CCN(CCC(=O)N2c3ccccc3Sc3ccc(C(F)(F)F)cc32)CC1,8.49 µM (active),,inactive,inactive,inactive,,,inactive,,,inactive,,,,inactive,,7.08 µM (active),,,
COc1cc(N)c(Cl)cc1C(=O)NC1CCN(Cc2ccccc2)CC1,inactive,inactive,inactive,inactive,inactive,inactive,inactive,inactive,,,inactive,inactive,inactive,,inactive,,inactive,inactive,inactive,inactive
C/C=C/c1ccc(O)c(OC)c1,inactive,inactive,inactive,inactive,inactive,inactive,inactive,inactive,inactive,,inactive,inactive,inactive,inactive,inactive,inactive,,inactive,,inactive
O=C(CCN1CCN2CCCC2C1)N1c2ccccc2Sc2ccc(Cl)cc21 (stereo not given),5.36 µM (active),14.1 µM (active),inactive,inactive,,,,inactive,,,inactive,,,,,,5.01 µM (active),,,6.31 µM (active)
CNCCCCOc1ccccc1Cc1ccccc1,1.9 µM (active),,inactive,,,5.01 µM (active),4.47 µM (active),,,,inactive,,,,,1.69 µM (active),11.2 µM (active),,,2.51 µM (active)
